# Experimental data as given in PubChem BioAssay AID540356 (Broad Institute, 2011).
# The campaign covered roughly 2,500 compounds. About 360 (14%) were called active. A selection follows. A number with no mark means an inactive call.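 How the source made its calls: active means signal-lowering compounds whose fitted half-maximal concentration AC50 is no higher than ten times their top tested concentration; inconclusive means flat curve with 30 to 70% inhibition, or poor fit; inactive means flat within 30%, signal increase, or AC50 above limit.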
# Assay: non-specific inhibitors of H2O2 luminol chemiluminescence – biochemical, luminescence, no ALR or DTT, cherry-pick, artefact control for ALR inhibitor project, dose response (AID 540356);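 on activity change, negative = inhibition: 0% = median of neutral control wells and -100% = median of quercitin 100 µM wells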
# Conditions: HRP/H2O2 luminol luminescence counterscreen; series mostly up to 10 µM; activity change, negative = inhibition: at the top concentration
SMILES,"activity change, negative = inhibition",AC50
S=c1nccc(-c2cccs2)[nH]1,,3.95 µM (active)
CC(=O)N/N=C/c1cc(C)n(-c2ccc(Br)cc2)c1C,-6.43%,
O=C(NCC(c1cccnc1)N1CCN(c2ccc(F)cc2)CC1)c1ccco1 (stereo not given),-1.53%,
CCc1ccc(-c2csc3[n+]2CCN3C(C)=O)cc1,-4.47%,
O=S(=O)(Nc1ccc(N2CCCCC2)cc1)c1cccc2cccnc12,-3.36%,
COc1ccc2nc(N3CCCC3)[nH]c2c1,-7.05%,
Cc1cc(N)n2ncc(-c3ccccc3)c2n1,-0.253%,
S=c1[nH]nc(-c2ccco2)n1Cc1ccccc1,-8.45%,
O=C1N/C(=N\S(=O)(=O)Cc2ccccc2)S/C1=C/c1cc([N+](=O)[O-])ccc1O,-0.915%,
COc1ccc(CNc2nc3ccccc3n2C(C)C)c(O)c1,-1.78%,
O=C(C1CCCC1)N1CCCC(Nc2ccccc2)C1 (stereo not given),-1.5%,
Oc1ccccc1-c1n[nH]c(=S)n1Cc1ccco1,-1.91%,
O=c1[nH]c(/C=C\c2cccc(F)c2)nc(O)c1[N+](=O)[O-],-1.32%,
C/C(=N\Nc1cccc(Cl)c1)c1ccncc1,3.05%,
COc1ccc(Br)cc1C(=O)Nc1ccc(O)cc1,-12.1%,
Cc1c(Cl)cccc1-n1c(-c2cccnc2)n[nH]c1=S,-8.61%,
CC(C)=NNc1nc(-c2ccc(N3C(=O)CCC3=O)cc2)cs1,,6.32 µM (active)
O=C1CCCN1CCCNc1ncnc2c1[nH]c1ccc(Cl)cc12,-0.822%,
COc1cc(/C=N/Nc2nc3ccccc3[nH]2)ccc1O,,8.83 µM (active)
O=C(Nc1ccc(Cl)c(Cl)c1)Nc1ccccc1C(=O)O,-2.26%,

SMILES,"activity change, negative = inhibition",AC50
S=c1nc(-c2cc(Cl)cc(Cl)c2)[nH][nH]1,-2.06%,
CCCn1cnc2cc(NCc3ccccc3O)ccc21,1.95%,
CC(=O)Nc1ccc(N2C(=O)CSC2c2ccccc2)cc1 (stereo not given),3.31%,
O=C(NNS(=O)(=O)c1ccc(F)cc1)c1cc2ccccc2cc1O,-9.25%,
Cc1ccc(N2CCN(C(=O)CNS(=O)(=O)c3ccc(Br)s3)CC2C)cc1 (stereo not given),-2.85%,
COc1cc2c(ccc3cc(OC)c(OC)c(O)c32)cc1O,-17%,
Cc1cccc(N/N=C/c2ccncc2)c1,,2.61 µM (active)
O=C(CNc1ccc2ccccc2c1)NNC1=NCCC1,-0.851%,
O=C(Nc1ccc2snnc2c1)N1CCN(c2ccccc2)CC1,-2.31%,
CC(=O)N1CCN(C(=S)c2ccc(N(C)C)cc2)CC1,-6.25%,
CCc1ccc(CNc2ccc(N3CCN(C(C)=O)CC3)cc2)cc1,-9.6%,
COC(=O)C1C(C(C)C)N(c2ccccc2)OC1(C)O (stereo not given),0.721%,
CCN(CC)c1ccc(NC(=O)CN2CCN(c3nc(C)cc(C)n3)CC2)cc1,-15.6%,
COC(=O)[C@H](Cc1ccccc1)NC(=O)N1CCN(c2ccccc2)CC1,0.603%,
Cc1cc(C(=O)NNc2ccc(F)cc2)no1,-5.17%,
c1ccc(-c2nnc(CN3CCN(c4ccccc4)CC3)o2)cc1,1.45%,
CCn1c(/C=C/c2ccc(O)cc2)nc2ccccc2c1=O,-1.78%,
CN(C)c1ccc(CNS(=O)(=O)c2ccc3c(c2)NC(=O)CS3)cc1,4.17%,
O=C(C[n+]1ccccc1)N/N=C/c1ccc(O)cc1,,6.56 µM (active)
Cc1cc(C)n2nc(C(=O)N/N=C/c3ccc(O)cc3)nc2n1,-6.76%,
